For 22 compounds, Potency results are on record in PubChem BioAssay AID504848 (National Center for Advancing Translational Sciences (NCATS), 2011).

Among all 2,300 compounds or so, about 1,400 (61%) were called active. Not shown: some 29% with an inconclusive outcome. Calls come from the whole dose curve; as a rule, active = well fitted inhibition curve with a large enough effect; inconclusive = small, poorly fitted or top-dose-only effect, or effect the other way; inactive = no such curve, though single readings can be large or run the other way. The set was probably picked from earlier hits. The list shows a part of the results.
Potency is the fitted concentration of half-maximal effect.

The assay can be described thus: Confirmation screen for delayed death inhibitors of the malarial parasite plastid, 96 hour incubation. Note: nearly all actives have a fitted effect of over 60% in size. Conditions: P. falciparum luciferase growth in erythrocytes; series mostly up to 28.7 µM. From the text:
The goal of this screen is to discover new antimalarial compounds that act by inhibiting the development of the apicoplast in the malarial parasite Plasmodium falciparum. The biochemical processes that make this organelle essential for erythrocytic stage parasites are not well understood. However, antibiotics, such as azithromycin and tetracycline, which target the apicoplast translational machinery, have a potent antimalarial effect. […] We have developed a cell-based assay that measures parasite growth based on the expression of an integrated copy of a firefly luciferase reporter. To detect small molecules that cause this "delayed death phenotype, erythrocytes infected with the luciferase-expressing parasites were incubated with compounds for either one or two generations, corresponding to 48 and 96 hours, respectively. Compounds that inhibit parasite growth in the second generation, but not the first, should be enriched in antimalarials that target the apicoplast. Growth inhibition is detected by a decrease in luciferase activity. MLPCN Grant: R21 NS059500 Assay Provider: David Fidock and Eric Ekland, Columbia University Keywords: NIH Roadmap, MLPCN, MLI, MLSMR, qHTS, NCGC, qHTS, malaria, luciferase, viability
Four microliters of culture medium (RPMI 1640 with 0.5% w/v Albumax (GIBCO), 24 mM sodium bicarbonate and 10 ug/mL gentamycin) were dispensed by a Multi-drop Combi into white solid 1536-well plates (Grenier) and 23 nL compound was added by a pin tool. Four microliters of infected erythrocytes (2% hematocrit, 0.1% parasitemia final concentration) in culture medium were dispensed and the plates incubated for 96 hours at 37 C in 5% CO2. Two microliters of luciferase detection reagent was added and luminescence was detected by a ViewLux (PerkinElmer) reader
Regarding `COc1ccc(-n2c(C)cc(C(=O)C[N+]34CCN(CC3)CC4)c2C)cc1`, the Potency was 12600 nM (active).
Turning to `C[C@@H]1CC2(CCCC[N+]2(C)C)C[C@H]1C`, the Potency was 14100 nM (active).
For `O=c1oc2ccccc2c(O)c1[C@H]1c2ccc(O)cc2Oc2c1c(=O)oc1ccccc21`, the Potency entry was “inactive”.
Take `C=C1C(=O)O[C@@H]2C[C@@H](C)[C@@H]3C=CC(=O)[C@@]3(C)[C@@H](O)[C@H]12`: the Potency is 2000 nM (active).
Turning to `CC(C)c1oc(=O)cc2c1[C@@H](O)[C@H]1OC(=O)[C@@]3(C)CC[C@@H](O)[C@@]2(C)C13` (some centres not stated), the Potency is 7940 nM (active).
Regarding `O=C(/C=C/c1cccs1)c1cc(Cl)ccc1OC(=O)N1CCOCC1`, the Potency is 11200 nM (active).
`Cc1cc2ccccn2c1C(C[N+](=O)[O-])c1c(F)cccc1Cl` (configuration not stated): the Potency is 12600 nM (active).
In the case of `O=C(CN1CC=C(c2ccccc2)CC1)NC(=O)NCc1ccccc1`, the Potency entry is “inactive”.
`C=C1C(=O)O[C@@H]2C[C@@H](C)[C@@H]3C=CC(=O)[C@@]3(C)[C@@H](OC(=O)CC(=O)O[C@H]3[C@@H]4C(=C)C(=O)O[C@@H]4C[C@@H](C)[C@@H]4C=CC(=O)[C@]43C)[C@H]12`: the Potency is 28.2 nM (active).
With `C=C1C(O)[C@@H]2O[C@]3(CC[C@H](/C=C/C(C)[C@@H]4CC(C)=CC5(O[C@H](C[C@@](C)(O)C(=O)O)CCC5O)O4)O3)CC[C@H]2O[C@@H]1C(O)CC(C)[C@H]1OC2(CCCCO2)CCC1C` (some centres not stated) the figure was 63.1 nM (active).
The entry for `CCOP(=O)(OCC)C(O)c1ccc(OC)cc1OC` (configuration not stated) is “inactive”.
For the compound `COc1cccc(-n2c(CN3CCN(C)CC3)nc3ccc([N+](=O)[O-])cc3c2=O)c1`, the Potency was 15800 nM (active).
As for `CN1C[C@H](C(=O)N[C@]2(C)O[C@@]3(O)[C@@H]4CCCN4C(=O)[C@H](Cc4ccccc4)N3C2=O)C[C@@H]2c3cccc4[nH]cc(c34)C[C@H]21`, the Potency is 2240 nM (active).
In the case of `Cn1c(O)c(C=NC2C(=O)C3(C)CCC2C3(C)C)c(=O)n(C)c1=O` (configuration not stated), the Potency result was “inactive”.
The entry for `COc1cc(C(=O)N/N=C/C23CC[C@@H](O)CC2(O)CC[C@@H]2[C@@H]3CCC3(C)C(C4=CC(=O)OC4)CCC23O)ccc1O` (some centres not stated) is “inactive”; for `CC(C)(C)C(=O)C(Oc1ccc(Cl)cc1)n1ccnc1` (configuration not stated) it is 14100 nM (active); for `C=C[C@H]1CN2CC[C@H]1C[C@@H]2[C@@H](O)c1ccnc2ccccc12` it is 199 nM (active).
With `C[n+]1c2cc(N)ccc2cc2ccc(N)cc21` the figure was 562 nM (active).
As to `CCn1c(=O)oc2cc(NC(=O)CCl)ccc21`, the Potency was 2000 nM (active).
With `Cn1c(=O)oc2cc(NC(=O)CCl)ccc21` the figure was 794 nM (active); with `CN1CCc2cc3c(c4c2C1Cc1ccccc1-4)OCO3` (configuration not stated), 562 nM (active).
With `CC(C)c1ccc(N2C(=O)NC(=O)/C(=C\C=C\c3ccco3)C2=O)cc1`, the Potency result is “inactive”.
